About 83,000 compounds went through this panel and 20% of them were active in at least one assay; those are over-represented in the sample as a whole.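 Method: cells in 96-well plates; compound added at one concentration; 48 h incubation; percent growth measured; values under 10 scored active.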 Activity calls are given as the source filed them.

Results on 40 molecules are retold here after PubChem BioAssay (NCI).

In the experiment the test system is NCI-H23 lung. Description: NCI-60 one-dose screen, 48 h (100 = growth as untreated, 0 = no growth, -100 = all killed). The conditions noted are these: 10 µM unless noted. As for the experimental part: Growth inhibition of the NCI-H23 human Non-Small Cell Lung tumor cell line is measured as a screen for anti-cancer activity. Cells are grown in 96 well plates and exposed to the test compound for 48 hours. Compounds are tested at a single concentration, which is 10^-5 M for most compounds. The reported endpoint is percent growth (GI% or GIPRCNT), where numbers from 0 - 100% represent growth inhibition, and numbers from -100% - 0 represent cell death. For example, a value of 40 represents 60% growth inhibition. A value of 0 means no net growth occurred over the course of the experiment. A value of -40 indicates 40% of cells at the beginning of the experiment died by the end of the experiment. A value of -100 means all cells are dead at the end of the experiment.
NCI-60 Human Tumor Cell Lines Screen was performed using the standard one-dose NCI protocol, which is described in more detail at https://dtp.cancer.gov/discovery_development/nci-60/default.htm.
Compounds with GIPRCNT values below 10 were considered active. Activity score was based on GIPRCNT using the following formula: […]
Score is 0 for GIPRCNT values of 100 or above, 50 for GIPRCNT values of 0, and 100 for GIPRCNT values of -100.
In the case of `CC(C)N1C(=O)/C(=c2\sc3n(c2=O)C2C(NN=3)N(C)C(=O)N2C)c2ccccc21` (stereo not given), the growth was 74.6% (inactive).

`COc1ccc2cc(-c3ccnc4c(N=Nc5ccc(Cl)cc5)c(N)nn34)ccc2c1`: the growth was 108% (inactive).

For `CC(=O)c1ccc(Nc2nccc(-c3ccc4ccccc4c3)n2)cc1`, the growth is 94.4% (inactive).

For the molecule `O=C(CCCCCNC(=O)c1cc(=O)c(O)co1)Nc1ccccc1`, the growth was 99.1% (inactive).

`CN(Cc1cnc2nc(N)nc(N)c2n1)c1ccc(C(=O)NC(CCC(=O)O)C(=O)O)cc1Br` (stereo not given): the growth was 31.3% (inactive).

Regarding `Cc1ccc(S(=O)(=O)c2nc(-c3ccccc3)oc2Sc2nc3ccccc3s2)cc1`, the growth was 20.9% (inactive).

As to `COc1ccc2c(c1)/C(=N/c1n[nH]c(=S)s1)C(=O)N2`, the growth was 93% (inactive).

Regarding `Cc1cccc2c1C[C@@]1(C2=O)C(c2ccc(C(C)(C)C)cc2)=NOS1=O` (stereo not given in full), the growth was 83.2% (inactive).

Take `Fc1cccc(-c2ccc3c(c2)C2(CCNCC2)CN3)c1`: the growth is 92.1% (inactive).

In the case of `COc1ccc(CCN2C(=O)/C(=C/c3ccc(C4Oc5ccccc5C5CC(c6ccccc6)=NN54)cc3)SC2=S)cc1` (stereo not given), the growth is 100% (inactive).

As to `O=C(Nc1ccc(Cl)cc1)Oc1c(Cl)c(Cl)c(Cl)c(Cl)c1Cl`, the growth was 86.1% (inactive).

As for `CC/C=C\C[C@H](O)C/C=C1/C(=O)C=C[C@@H]1C/C=C\CCCC(=O)O`, the growth was 79.9% (inactive).

Turning to `O=S(=O)(Nc1cc(Sc2cccc3cccnc23)c(O)c2ccccc12)c1ccccc1`, the growth is 28.8% (inactive).

For `COc1cc2nc3sc(C(=O)Nc4ccc(C(=O)OC(C)C)cc4)c(C(=O)Nc4ccc(Cl)cc4C)n3c(=O)c2cc1OC`, the growth is 72.1% (inactive).

`COc1ccc(-c2nc(-c3cn(C)c4ncccc34)cs2)cc1`: the growth was 11.1% [100 µM] (inactive).

`C/C(=N\O)c1ccc(NC(=O)CSc2nnc(-c3cc(-c4ccc(S(N)(=O)=O)cc4)nc4ccccc34)n2-c2ccccc2)cc1`: the growth was 89.6% (inactive).

Consider `Cc1cccc(-c2nc(Nc3ccc4ncsc4c3)c3ccccc3n2)n1`, for which the growth was 57.8% (inactive).

In the case of `Nc1[nH]c(=S)nc2oc(-c3ccccc3)c(-c3ccccc3)c12`, the growth is 94.5% (inactive).

In the case of `COc1cc(Cl)c(C)cc1NC(=O)c1cc2ccccc2cc1O`, the growth was 2% (active).

As to `COc1ccc(C#Cc2ccc(=O)oc2-c2cc(OC)c(OC)c(OC)c2)cc1O`, the growth was 45.7% (inactive).

On to `COc1ccc2c(c1)CCc1[nH]nc(-c3cc(OC)c(OC)c(OC)c3)c1-2`, for which the growth is 12.7% (inactive).

Turning to `Cc1ccc2nc(-c3ccc(C(=O)NNC(=S)Nc4ccccc4)cc3)[nH]c2c1`, the growth was 91.5% (inactive).

In the case of `O=C(c1c[nH]c2ccccc12)c1n[nH]c(=S)n1-c1cccc(Br)c1`, the growth is 87.2% (inactive).

`CN1CCN(Cc2ccc(NC(=O)c3cncc(C#Cc4cnc(N)c5ncccc45)c3)cc2C(F)(F)F)CC1`: the growth was 22.2% (inactive).

For `Oc1c(CN2CCOCC2)cc(COCc2ccccc2)c2cccnc12`, the growth is 39.1% (inactive).

For the molecule `Cc1ccc(C)c(/C=C2\CN(C(=O)OC(C)(C)C)C/C(=C\c3cc(C)ccc3C)C2=O)c1`, the growth is 49.7% (inactive).

For the molecule `Fc1ccc2[nH]cc(-c3nc(-c4c[nH]c5ccncc45)cs3)c2c1`, the growth was 49.3% (inactive).

On to `C=C1C(=O)O[C@H]2[C@H]1CC/C(COC(=O)CSCSCC(=O)OC/C1=C/CC[C@@]3(C)O[C@H]3[C@H]3OC(=O)C(=C)[C@@H]3CC1)=C\CC[C@@]1(C)O[C@@H]21`, for which the growth was 24.6% (inactive).

Turning to `CCN1C(=O)N(CC)C2C1NN=c1s/c(=C\c3ccc[nH]3)c(=O)n12` (stereo not given), the growth is 42.9% (inactive).

For the molecule `Cc1ccc(NC(=O)Cn2c(Br)nc3c2c(=O)n(C)c(=O)n3C)cc1`, the growth was 22.7% (inactive).

Turning to `CCS/C(Nc1ccccc1)=C(\C#N)C(=O)Nc1ccc(OC)cc1`, the growth was 48.3% (inactive).

As for `Oc1c(CN2CCCC2)cc(CSCc2ccccc2)c2cccnc12`, the growth is 11.8% (inactive).

With `COc1cccc(CNc2c3ccccc3nc3ccccc23)c1`, the growth is 37.3% (inactive).

On to `CC1(C)N=C(N)N=C(N)N1c1cccc(CCc2ccccc2)c1`, for which the growth is 21.7% (inactive).

With `COc1ccc(/C=C2\CN(C(=O)C(Cl)Cl)C/C(=C\c3ccc(OC)cc3)C2=O)cc1`, the growth was -36.9% (active).

For the molecule `CN(Cc1ccccc1)c1nc(Cl)c(C2CC(c3ccccc3)=NN2c2ccccc2)s1` (stereo not given), the growth is 88.3% (inactive).

Turning to `COc1ccc(C[n+]2c3ccccc3n3c4ccc(N)cc4ccc32)c(OC)c1OC`, the growth is 48.9% (inactive).

On to `COc1cccc(/C=C/C(=O)c2cccc(Nc3nc(Nc4ccccc4)nc(Nc4ccccc4)n3)c2)c1`, for which the growth was 82.2% (inactive).

`O=C(Nc1ncc(Cc2ccccc2)s1)c1ccc2c(c1)OCCCO2`: the growth was 29.1% (inactive).

`O=C1Nc2ccccc2/C1=C/c1cccn1C(=O)c1ccc(Cl)s1`: the growth was 30.2% (inactive).
